Compounds with a hit are over-represented: about 15% of the library has one in this group of screens.
HCV inhibitor: HCV inhibition; Huh7.5.1 HCVcc-Cre infection, luciferase reporter, 44 h; Potency, µM (top dose mostly 41.8 µM), without a hit: at the top dose activity change, negative = inhibition, hits mostly inhibitors; hit rate 3.4% among 340,000; also: potency is read from the fitted curve at half-maximal effect; % is scaled to controls: 0 for no effect and ±100 for the full control effect
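A cell-based infection assay in which seeded cells (1,000 per well) receive test compound after 4 h, are inoculated with HCVcc-Cre at approximately 0.5 moi, and are incubated 44 h before luminescence detection.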
Pf growth 48h: inhibits P. falciparum growth in the first generation, 48 h | P. falciparum luciferase growth in erythrocytes, 48 h | Potency, µM (highest dose often 28.7 µM), for the others: at the highest dose activity change, negative = inhibition, actives largely listed as inhibitors | hit rate 5.9% among 310,000 | AID 504832; also: potency is read from the fitted curve at half-maximal effect; % is scaled to controls: 0 for no effect and ±100 for the full control effect
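Erythrocytes infected with P. falciparum carrying an integrated firefly luciferase reporter (2% hematocrit, 0.1% parasitemia final) were exposed to compounds in RPMI 1640 with 0.5% Albumax at 37 C, 5% CO2. Growth inhibition was scored as reduced luminescence.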
HCMV inh: blocks human cytomegalovirus replication; HFF cells, HCMV-luciferase reporter, 72 h; stronger effect = lower value; AID 1259415; activity change, negative = inhibition, % at 57.5 µM; hit rate 4.5% among 410,000; in the data active = activity change below about -60%; inconclusive = no clear call, values can overlap the other calls; inactive = above about -39%; also: % is scaled to controls: 0 for no effect and ±100 for the full control effect
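Inhibition of viral replication was scored as loss of reporter luminescence in HFFs infected with HCMV-luciferase (MOI 1 PFU/cell) for 72 h; compounds tested at 2 doses, normalized to buffer and Salinomycin controls.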
Pf growth 96h: inhibits malaria parasite growth, 96 h; P. falciparum luciferase reporter growth, 96 h; Potency, µM (titrated, usually from 28.7 µM), without a hit: top-dose activity change, negative = inhibition, most hits filed as inhibitors; hit rate 6.9% among 320,000; AID 504834; also: potency is read from the fitted curve at half-maximal effect; % is scaled to controls: 0 for no effect and ±100 for the full control effect
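Delayed-death screen, second-generation endpoint: infected erythrocytes, 2% hematocrit, 0.05% parasitemia final; 96 hours at 37 C, 5% CO2; luciferase detection reagent; luminescence decrease equals reduced growth.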
Sm TGR block: S. mansoni TGR enzyme inhibition; purified TGR, DTNB reduction, TNB absorbance 405 nm; Potency, µM (series often up to 114 µM), without a hit: top-dose activity change, negative = inhibition, usual class: inhibitors; hit rate 3% among 360,000; Q962Y6; also: potency is read from the fitted curve at half-maximal effect; % is scaled to controls: 0 for no effect and ±100 for the full control effect; nearly all actives have a fitted effect of over 60% in size
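Kinetic colorimetric format: TGR-catalysed, NADPH-driven DTNB reduction monitored via TNB absorbance. Enzyme dispensed at 20 nM; compound exposure 15 min at room temperature before reaction start.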
SARS PLpro yeast: blocks SARS-CoV papain-like protease in a yeast assay; S. cerevisiae expressing SARS-CoV PLpro, growth rescue; Potency, µM (top dose mostly 32.9 µM), for the others: top-dose activity, positive = growth rescue, most hits filed as activators; hit rate 0.19% among 330,000; calls by dose curve; also: potency is read from the fitted curve at half-maximal effect; 0% is about no effect; nearly all actives have a fitted effect of over 55% in size
* = called active by the depositor; i = inactive; ? = inconclusive; nt = no result shown; [ ] = dose if it differs, or a comment. Unless noted, calls follow the shape of the dose curve; as a rule, active = well fitted curve in the direction sought with a large enough effect; inconclusive = small, poorly fitted or top-dose-only effect, or another doubt; inactive = no such curve, though single readings can be large; an effect the other way counts as inactive or inconclusive.

SMILES	HCV inhibitor	Pf growth 48h	HCMV inh	Pf growth 96h	Sm TGR block	SARS PLpro yeast
O=C(N/N=C/c1ccco1)c1cccc(N2Cc3ccccc3C2)c1	8.7%	-14.6%	-25.2	68.0%	3.55µM*	0.4%
CC(C)c1nnc(NC(=O)CCC(=O)N2CCN(Cc3ccccc3)CC2)s1	15.8%	5.5%	27.0	-11.6%	0.0%	-2.0%
CCCOc1ccccc1N1C(=O)CC(N(O)c2ccccc2)C1=O (centres undefined)	-2.7%	1.4%	-39.7	19.7%	-13.8%	-1.1%
S=C(NN=C1CCCCCC1)Nc1ccc(Cl)cc1	5.8%	10.0%	-34.3	nt	-0.6%	-2.3%
O=C(NCCCN1CCOCC1)C1Cc2c(ccc3ccccc23)O1 (centres undefined)	?	?	45.3	29.4%	20.4%	-2.2%
CCCCNC(=O)CSc1nc2ccccc2c(=O)n1C1CCCC1	?	13.1µM*	-33.5	55.7%	-0.3%	-5.0%
CCn1nc(NS(=O)(=O)c2ccc([N+](=O)[O-])cc2)c2cc3ccccc3nc21	19.0%	5.4%	-20.9	?	-3.7%	-0.8%
COc1ccc(-c2[nH]ncc2CN2CCC(C(=O)N3CCOCC3)CC2)c(F)c1	9.5%	15.2%	-62.9*	?	7.6%	-0.1%
CC1(C)Cc2c(sc(NC(=O)C(=O)N3CCOCC3)c2C(N)=O)CO1	18.6%	-12.1%	0.0	?	-24.3%	2.1%
Cc1ccc(Cl)cc1NC(=S)N1CCCCCC1	-10.7%	-1.4%	nt	-1.7%	0.0%	13.1%
COC(=O)CCCC1=CC2=C(c3ccccc3)C(=O)C(C)(OC(=O)C3CCCC3)C(=O)C2=CN1Cc1ccc(OC)cc1 (centres undefined)	5.3%	?	5.7	?	22.4µM*	2.3%
CCOC(=O)c1cc(COc2cc(Cl)cc(Cl)c2)on1	11.2%	17.4%	nt	34.5%	29.3%	-0.7%
O=C(c1ccco1)N1CCN(C(=O)c2cc(Cl)nc3ccccc23)CC1	-6.5%	?	20.8	22.1%	1.3%	7.7%
CC(C)C[C@H]1COc2cccc(F)c2S(=O)(=O)N1	nt	nt	7.3	nt	nt	nt
Cc1ccc(C(=O)Nc2ccc(NC(=O)c3ccco3)c(C)c2)cc1	-28.7%	77.0%	-27.4	3.2%	-13.2%	1.7%
Cc1ccc2nc(C)cc(C(=O)NC3CCCCCC3)c2c1	8.7%	nt	6.2	nt	nt	-1.3%
CN(CC1CCCN(CCc2ccc(F)cc2)C1)C(=O)CCC(N)=O (centres undefined)	7.1%	?	86.2	?	2.0%	1.8%
Cc1cccc(N2CCN(S(=O)(=O)c3ccc4c(c3)C(C(C)C)C(=O)N4)CC2)c1C (centres undefined)	nt	nt	?	nt	10.2%	nt
COc1cc(/C=N\NC(=O)CNC(=O)C2COc3ccccc3O2)ccc1O (centres undefined)	7.6%	2.1%	27.7	23.8%	3.7%	10.2%
CCN1CCOC(=O)C1CC(=O)Nc1cc(Cl)ccc1OC (centres undefined)	nt	nt	19.0	nt	14.1µM*	nt
Cc1nnc(-c2cnn(C)c2N)n1CCCN1CCOCC1	4.8%	?	-9.6	32.2%	3.2%	-2.3%
O=S(=O)(Nc1ccc(-c2ccc(N3CCCC3)nn2)cc1)c1ccccc1Cl	nt	nt	-34.1	nt	1.0%	nt
O=C(O)CSc1cc(NS(=O)(=O)c2ccc(Br)cc2)c2ccccc2c1O	?	nt	-31.6	-3.7%	5.62µM*	-11.1%
c1cc2c(cc1C1=NNC(=NC3CC3)SC1)OCCO2	-16.4%	-57.1%	-90.0*	-44.0%	3.6%	-17.9%
COc1ccc(-n2c(SCC(=O)Nc3ccccc3)nc3c(c2=O)SCC3)cc1	9.8%	nt	49.1	0.9%	12.0%	12.2%
SMILES	HCV inhibitor	Pf growth 48h	HCMV inh	Pf growth 96h	Sm TGR block	SARS PLpro yeast
Cc1ccc(S(=O)(=O)N2[C@@H](c3ccccc3F)C(C(=O)O)=CC[C@H]2c2cccs2)cc1	19.3%	-17.2%	-19.5	?	-1.7%	-0.1%
Cc1cc(=O)oc2cc(Oc3ccc([N+](=O)[O-])cc3[N+](=O)[O-])ccc12	?	6.8%	3.5	?	50.1µM*	-28.8%
Cn1cc(CNCc2cn[nH]c2-c2ccc(F)cc2)c(-c2ccc3c(c2)OCCO3)n1	1.9%	14.9%	-27.9	-4.6%	-16.1%	-0.9%
CC12CN3CC(C)(CN(C1)C3c1ccc3c(c1)OCO3)C2=O (centres undefined)	12.8%	5.8%	-11.5	54.8%	-1.0%	2.2%
COC(=O)c1ccccc1NC(=O)Cn1cnc2c1c(=O)n(C)c(=O)n2C	-3.2%	nt	19.1	nt	nt	nt
COc1ccc2c(c1)[nH]c1c(N3CCN(Cc4ccc5c(c4)OCO5)CC3)ncnc12	?	2.62µM*	-38.9	?	12.1%	-1.9%
Cc1ccc(C(=O)c2oc3ccccc3c2NC(=O)c2cc(-c3ccc(Cl)cc3)on2)cc1	nt	nt	2.1	nt	2.6%	nt
COc1ccc(NC(=O)C2CCCN2S(=O)(=O)c2cccc3nsnc23)c(OC)c1 (centres undefined)	5.3%	?	nt	10.4µM*	-3.7%	4.0%
CNc1ccccc(C(=O)/C=C/c2ccccc2OC)c1=O	?	?	39.2	?	2.82µM*	-8.3%
Cc1ccc(Cn2ccc(NC(=O)c3cc(-c4ccccc4)on3)n2)cc1	-1.9%	9.28µM*	?	i	-2.4%	4.4%
C[C@@H]1CN([C@H](C)CO)C(=O)c2cc(NC(=O)Nc3ccc(C(F)(F)F)cc3)ccc2O[C@H]1CN(C)Cc1ccc(Cl)c(Cl)c1	9.1%	nt	-96.6*	nt	nt	0.5%
CC1CCN(c2nc(CN3CCCCC3)nc3scc(-c4ccccc4)c23)CC1	?	2.33µM*	?	1.47µM*	-1.6%	-12.9%
COc1ccc(-c2cc(C(F)(F)F)nc(SCC(=O)NCc3ccco3)n2)cc1OC	?	?	36.3	?	44.7µM*	-8.1%
CCN1CCCC1CNCc1cccc(OC)c1OCc1ccccc1F (centres undefined)	?	nt	15.5	?	-18.3%	-2.4%
O=C(C1=C(O)C(=O)N(CCN2CCOCC2)C1c1cccnc1)c1cc2ccccc2o1 (centres undefined)	0.1%	56.8%	-14.4	nt	?	6.0%
COc1cccc(NC(=O)CN(C)C(=O)c2cc(-c3ccc(C)o3)nc3ccccc23)c1	?	11.7µM*	-9.5	9.28µM*	14.1µM*	-2.2%
CC(C(=O)c1ccc(-c2ccccc2)cc1)[n+]1ccccc1 (centres undefined)	?	8.28µM*	-97.1*	2.33µM*	0.7%	-13.1%
CCOc1ccc(C(=O)c2oc3ccccc3c2NC(=O)c2cc(=O)c3ccc(C)cc3o2)cc1	nt	nt	14.6	nt	17.8%	nt
N#Cc1cccc(NC(=O)Cn2cnc(S(=O)(=O)N3CCc4ccccc43)c2)c1	?	-25.4%	nt	4.65µM*	6.3%	-12.2%
O=C(NC1CCCCC1)N1CCC(c2nc3ccccc3[nH]2)CC1	-2.0%	-6.9%	9.9	-9.5%	16.2%	12.8%
CCCCn1nnc(N(C(=O)c2cccs2)C(=O)c2cccs2)n1	16.1%	47.0%	0.8	11.4%	4.47µM*	-1.2%
Cc1ccc(Cl)cc1N1CCN(CCN)CC1	10µM*	?	1.3	?	-4.2%	-0.4%

Assay outcomes: PubChem, National Center for Advancing Translational Sciences (NCATS)
